± gives the standard deviation.
test system: EfPiwi piRISC loaded with piRNA #1 (26 nt); experiment: pre-steady-state target cleavage rate (min^-1); auxiliary factor: 500 nM Ephydatia muelleri Gtsf1; guide: piRNA #1 5'p-UGAGGUAGUAGGUUGUAUAGUAUCCA; MIWI and MILI are mouse PIWI proteins and EfPiwi is from a freshwater sponge; tags in brackets are library labels; higher = faster piRNA-guided slicing of the target
Method: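 Cleave-'n-Seq: a library of target RNAs (target site in constant flanks) at […] was incubated with 1 nM active freshwater sponge Ephydatia fluviatilis Piwi piRISC (synthetic 5'-monophosphorylated piRNA guide) with or without 500 nM EmGtsf1 at 33 °C for 1 min to 16 h. Uncleaved targets were sequenced and the pooled three trials fitted to a burst-and-steady-state model to give the pre-steady-state cleavage rate (min^-1). Sequence is the target site only. Fits with R² ≤ 0 are excluded.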

Sequence | pre-steady-state target cleavage rate
GGAGAGGAUACUAUACUACCUACUACCUCA | 0.00925 ± 0.0043
GGAGAGUAUACUAUACAACCUACUACCUCA | 0.0182 ± 0.0087
GGAGACCUAUGAUAACAAGGAACUACCUCA | < 0.0001
GGAGUCGAUACUAUACAACCAACUACCUCA | 0.00517 ± 0.002
GGAGAGGAUACUAUACAACCUACAACCUCA | 0.00428 ± 0.0019
GGAGACCUAUGAUAUCAACCUACUUCCACA | < 0.0001
GGAGACCUAUCAAUACAACCUACUACCUCA | 0.00612 ± 0.0034
GGAGACCAUACUAUACAACCUACUUACCUCA | 0.00697 ± 0.0031
GGAGACCUUACUAUACAACCUACUACCUUA | 0.0898 ± 0.034
GGAGUGGAUACAAUACAACCUACUACCACA | 0.00323 ± 0.0018
GGAGACCUAUCAUAACAACCUACUACCUCA | 0.00531 ± 0.0037
GGAGAGGAUACAAUACUACCUACUACCUCA | 0.00424 ± 0.0028
GGAGACCAUACUAUACAACCUGACUACCUCA | 0.00545 ± 0.0032
GGAGAGGAUACUAUACAGACCUACUACCUCA | 0.00626 ± 0.0046
GGAGUGGAUCUAUACAACCUACUACCUCA | 0.0612 ± 0.029
GGAGACCAUACUGAUACAACCUACUACCUCA | 0.0368 ± 0.013
GGAGUGGAUACUAUUCAACCUACUAGCUCA | 0.0025 ± 0.0021
GGAGACGAUACUAUACAACCUACUUCCUCA | 0.00431 ± 0.0018
GGAGACGAUACUAUAUAACCUACUACCUCA | 0.0091 ± 0.0042
GGAGACCAUACUAUACAGACCUACUACCUCA | 0.0137 ± 0.0061

Sequence | pre-steady-state target cleavage rate
GGAGACGAUACAUAUACAACCUACUACCUCA | 0.00804 ± 0.0033
GGAGACCUUACUAUACAACCUACUAGGAGA [g6:g22:cont:t1A] | 0.00279 ± 0.0024
GGAGGGGAUACUAUACAACCUACUACCUCA | 0.209 ± 0.067
GGAGACCAUACUAUACACACCUACUACCUCA | 0.00511 ± 0.0031
GGAGAGGAUACUUUACAACCUACUACCACA | 0.0019 ± 0.0011
GGAGUCGAUACUAUACAACCUUCUACCUCA | 0.00622 ± 0.0028
GGAGACGAUACUAUACAACCUACUACCUAA | 0.103 ± 0.033
GGAGUGGAUACUAUACUACCAACUACCUCA | 0.00428 ± 0.002
GGAGACGAUACUAUACAACCUACAACGUCA | 0.00349 ± 0.0012
GGAGACCUAACUAUACAACCUACUACCUGCA | 0.0711 ± 0.039
GGAGACGAUACUAUACUACCUACUAGCUCA | 0.00251 ± 0.0018
GGAGUGGAUACUAUACAACGUACUACCUGA | 0.00457 ± 0.0015
GGAGACCAUACUAUACAACCUACUAACCUCA | 0.00357 ± 0.0025
GGAGACCUAUGAUAUGUACCUAUUACCUCA | < 0.0001
GGAGUGGAUACUAUAGAACCUACUAGCUCA | 0.00232 ± 0.0015
GGAGUGGAUACUAUACAUCCAACUACCUCA | 0.00457 ± 0.0019
GGAGUGGAUACUAAACAAGCUACUACCUCA | 0.00401 ± 0.0019
GGAGUGGAUUCUAUACAACCUACUACGUCA | 0.0027 ± 0.0024
GGAGUGGAUACUAUACAACCUUCAACCUCA | 0.00298 ± 0.0018
GGAGACCUUACUAUAGAACCUACUACCUCA | 0.00324 ± 0.0026

Source: the supplement of paper PMC10338343
